# Measurements reported in PubChem BioAssay (NCI).
# Several values for one entry are separate records, joined by “and”; a condition that tells them apart may be missing. Equal values may be shown once. About 79,000 compounds went through this panel and 15% of them were active in at least one assay; those are over-represented in the sample as a whole. Unmarked numbers belong to inactive results. Activity calls are given as the source filed them. Cut-off read from the data, not from the text of the source: active = growth inhibition above about 70%; inactive = the rest.
# Experiments:
# [1] = NCI Yeast Anticancer Drug Screen. Data for the rad50 strain (AID 155);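 note: 0% = growth of vehicle-only cultures of the same strain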; conditions: S. cerevisiae rad50 strain growth inhibition, stronger effect = higher value
# Summary of the method: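 Inhibition values express reduced yeast growth in compound-treated cultures relative to vehicle-treated controls.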
# [2] = NCI Yeast Anticancer Drug Screen. Data for the mec2-1 strain (AID 157); conditions: S. cerevisiae mec2-1 strain, stronger effect = higher value
# Summary of the method: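 Using mec2-1 yeast: add compound, measure growth, express inhibition versus vehicle-treated cultures.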
# [3] = NCI Yeast Anticancer Drug Screen. Data for the sgs1 mgt1 strain (AID 161);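 note: 0% = growth of cultures given vehicle only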; conditions: S. cerevisiae sgs1 mgt1 strain, stronger effect = higher value
# Summary of the method: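 Percent growth inhibition was derived by comparing compound-exposed mutant yeast with vehicle-exposed cultures. The strain carries alterations in DNA damage repair.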
# [4] = NCI Yeast Anticancer Drug Screen. Data for the cln2 rad14 strain (AID 165);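 note: 0% = growth equal to vehicle treated cultures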; conditions: S. cerevisiae cln2 rad14 strain, stronger effect = higher value
# Summary of the method: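 Yeast strain cln2 rad14, bearing defects in cell cycle control and DNA repair, serves as the test system; values reflect growth inhibition compared with vehicle.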
# [5] = NCI Yeast Anticancer Drug Screen. Data for the bub3 strain (AID 167); conditions: S. cerevisiae bub3 mutant strain, stronger effect = higher value
# Summary of the method: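 Steps: expose the mutant yeast strain to compound; grow alongside vehicle-treated cultures; measure growth; express inhibition against the vehicle cultures.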
# [6] = NCI Yeast Anticancer Drug Screen. Data for the mlh1 rad18 strain (AID 175); conditions: S. cerevisiae mlh1 rad18 strain growth inhibition, stronger effect = higher value
# Summary of the method: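 Steps: expose repair-defective yeast to compound; measure growth; express inhibition against vehicle-treated controls.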
# [7] = at 5.0 µM (retest, dose inferred, filed as 0.5)
# [8] = at 50.0 µM (retest, dose inferred, filed as 5.0)
SMILES,"growth inhibition [1, 7]","growth inhibition [1, 8]",growth inhibition ([1]; at 50.0 µM),"growth inhibition [2, 7]","growth inhibition [2, 8]",growth inhibition ([2]; at 50.0 µM),"growth inhibition [3, 7]","growth inhibition [3, 8]",growth inhibition ([3]; at 50.0 µM),"growth inhibition [4, 7]","growth inhibition [4, 8]",growth inhibition ([4]; at 50.0 µM),"growth inhibition [5, 7]","growth inhibition [5, 8]",growth inhibition ([5]; at 50.0 µM),"growth inhibition [6, 7]","growth inhibition [6, 8]",growth inhibition ([6]; at 50.0 µM)
C[As](c1ccc(Br)cc1)c1ccc(Br)cc1,-4%,1%,3.6%,-2%,20%,25.8%,7%,46%,75.5% (active),-5%,-18%,52.1%,2%,44%,-14.2%,6%,22%,53%
Cc1cc([N+](=O)[O-])c(O)c([N+](=O)[O-])c1C,2%,71% (active),67.5%,12%,47%,26.6%,3%,70% (active),62.5%,-42%,34%,45.4%,11%,58%,63.2%,-7%,90% (active),54.1%
COc1cc(OC)c(OC)cc1/C=C/[N+](=O)[O-],35%,64%,85.9% (active),24%,85% (active),90.9% (active),46%,85% (active),90.8% (active),9%,39%,77.8% (active),12%,67%,94.8% (active),71% (active),91% (active),92% (active)
CC1CCC2(OC1)OC1CC3C4CC=C5CC(OC6OC(CO)C(OC7OC(C)C(OC8OC(C)C(O)C(O)C8O)C(O)C7O)C(O)C6OC6OC(C)C(O)C(O)C6O)CCC5(C)C4CCC3(C)C1C2C (configuration not stated),100% (active),94% (active),87.3% (active),99% (active),96% (active),81.5% (active),99% (active),95% (active),84% (active),99% (active),95% (active),86.7% (active),99% (active),95% (active),89.2% (active),98% (active),91% (active),86.5% (active)
O=C(CCl)Nc1cccc(Cl)c1,3%,80% (active),92.4% (active),2%,50%,89.5% (active),1%,68%,87.5% (active),2%,33%,67.8%,10%,78% (active),94.4% (active),2%,78% (active),95% (active)
Oc1c(Cl)c(Cl)c(Cl)c(Cl)c1Cl,14% and 30%,99% (active) and 100% (active),80.8% (active) and 99% (active),16% and 23%,100% (active) and 99% (active),99.8% (active) and 99% (active),13% and 39%,98% (active) and 99% (active),97.5% (active) and 99.2% (active),15% and 30%,99% (active),99% (active),5% and 13%,99% (active),99.4% (active) and 99% (active),21% and 40%,99% (active),90% (active) and 99% (active)
C(CCC[Te][Te]CCCCCCOC1CCCCO1)CCOC1CCCCO1 (configuration not stated),6%,39%,84.5% (active),3%,17%,48.5%,7%,19%,67.7%,3%,29%,62.4%,0%,30%,68.7%,2%,30%,90% (active)
O=C1C(F)=C(N2CC2)C(=O)C(F)=C1N1CC1,99% (active),99% (active),91.7% (active),100% (active),99% (active),94% (active),100% (active),99% (active),91% (active),100% (active),99% (active),91.5% (active),98% (active),99% (active),92.8% (active),99% (active),99% (active),91.5% (active)
CC1(C)OCC(COC(=O)C=[N+]=[N-])O1 (configuration not stated),0%,-10%,2.75%,0%,-7%,0.75%,11%,-4%,-7.5%,-3%,-14%,-6.95%,2%,-3%,-2.25%,-2%,-14%,42.5%
